# From PubChem BioAssay (NCATS)
# Inconclusive results are not listed. A call without a number means that no potency is given here. Activity calls are given as the source filed them. Calls come from the whole dose curve; as a rule, active = well fitted curve in the direction sought with a large enough effect; inconclusive = small, poorly fitted or top-dose-only effect, or another doubt; inactive = no such curve, though single readings can be large; an effect the other way counts as inactive or inconclusive. Residues, ends and D or L forms follow the SMILES beside them. *: point of attachment. Cbz = O=C(OCc1ccccc1)*
# Tests used:
# [1] = target: Metallo-beta-lactamase type 2 (Klebsiella pneumoniae) (UniProt C7C422); assay: qHTS to identify inhibitors of the New Delhi Metallo-beta-lactamase (NDM): assay validation screen against the NCATS LOPAC Collection (AID 1794843);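 note: nitrocefin turnover by NDM-1 measured as 485 nm absorbance at plateau; series mostly up to about 38 µM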
# In short: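 Nitrocefin hydrolysis (50 uM substrate stock) by NDM-1, 2 nM final, was followed by 485 nm absorbance after compound preincubation; buffer was 50 mM HEPES pH 7.0, 1 uM ZnSO4, 0.01% Tween20.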
# [2] = target: Glutathione peroxidase 1 (Homo sapiens) (UniProt P07203); assay: Primary qHTS Assay for Inhibitors of Recombinant Selenoprotein Glutathione Peroxidase 1 (GPX1) (AID 1845191); note: nearly all actives have a fitted effect of over 65% in size
# In short: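 NADPH consumption tracked by fluorescence at 340/450 nm between t=0 and t=15 min, room temperature. Final mix: 10 nM GPX1, 100 nM glutathione reductase, 1 mM GSH, 0.5 mM NADPH, 0.5 mM cumene hydroperoxide, 0.01% BSA; 30 min compound–enzyme preincubation.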
# [3] = target: Phospholipid hydroperoxide glutathione peroxidase GPX4 (Homo sapiens) (UniProt P36969); assay: Primary qHTS Assay for Inhibitors of Recombinant Selenoprotein Glutathione Peroxidase 4 (GPX4) (AID 1845192); note: nearly all actives have a fitted effect of over 65% in size; note: potency is the fitted concentration of half-maximal effect
# In short: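 NADPH consumption followed by fluorescence at 340/450 nm, t=0 and after 15 min at room temperature. Reaction started with cumene hydroperoxide (0.5 mM final) after 30 min compound–GPX4 preincubation; final 200 nM GPX4, 100 nM GR, 1 mM GSH, 0.5 mM NADPH.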
# Glutathione peroxidase 1 (Homo sapiens), sequence (P07203 whole entry, looked up): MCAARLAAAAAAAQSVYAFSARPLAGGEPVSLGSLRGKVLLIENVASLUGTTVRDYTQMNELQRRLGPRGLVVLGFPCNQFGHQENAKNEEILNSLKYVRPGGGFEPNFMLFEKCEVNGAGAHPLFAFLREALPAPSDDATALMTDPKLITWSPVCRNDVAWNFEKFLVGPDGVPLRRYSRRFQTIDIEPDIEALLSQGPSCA
# Phospholipid hydroperoxide glutathione peroxidase GPX4 (Homo sapiens), sequence (P36969 whole entry, looked up): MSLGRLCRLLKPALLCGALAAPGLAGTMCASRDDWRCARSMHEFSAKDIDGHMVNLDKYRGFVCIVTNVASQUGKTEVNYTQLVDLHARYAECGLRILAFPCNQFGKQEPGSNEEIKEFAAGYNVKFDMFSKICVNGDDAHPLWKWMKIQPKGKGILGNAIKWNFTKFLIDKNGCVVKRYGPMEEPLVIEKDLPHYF
# Metallo-beta-lactamase type 2 (Klebsiella pneumoniae), sequence (C7C422 whole entry, looked up): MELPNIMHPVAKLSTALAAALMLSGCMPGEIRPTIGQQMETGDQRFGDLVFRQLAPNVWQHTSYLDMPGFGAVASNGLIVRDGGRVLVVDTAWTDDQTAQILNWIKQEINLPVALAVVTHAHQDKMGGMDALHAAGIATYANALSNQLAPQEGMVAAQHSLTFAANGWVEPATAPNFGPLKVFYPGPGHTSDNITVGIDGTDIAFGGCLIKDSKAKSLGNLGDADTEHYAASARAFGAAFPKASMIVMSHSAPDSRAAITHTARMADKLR
Structure (SMILES),Potency [1],Potency [2],Potency [3]
C/C(=C\c1ccc(C(=O)O)cc1)c1ccc2c(c1)C(C)(C)CCC2(C)C,inactive,inactive,inactive
O=C(O)c1ccccc1Nc1ccccc1,inactive,inactive,inactive
Nc1nc2ccc(Cl)cc2c2nc(-c3ccco3)nn12,inactive,inactive,inactive
O=[N+]([O-])c1cccc2c(Br)[nH]nc12,inactive,inactive,inactive
N[C@H](C(=O)O)c1cc(O)cc(O)c1,inactive,inactive,inactive
N=C(N)c1ccccc1,inactive,inactive,inactive
CC(C)[C@H](NC(=O)OCc1ccccc1)C(=O)N[C@H](C=O)Cc1ccccc1 (Cbz-Val-Phe-aldehyde),inactive,inactive,inactive
Cn1cc(C(F)(F)F)nc1-c1ccc(OCC(O)CNCCOc2ccc(O)c(C(N)=O)c2)cc1 (configuration not stated),inactive,inactive,inactive
c1ccc2c(c1)CC(N1CCN(c3cccc4c3OCCO4)CC1)C2,inactive,inactive,inactive
Nc1ccc(N2C(=O)c3ccccc3C2=O)c(Cl)c1,inactive,inactive,inactive
Oc1ccc(/C=C/c2ccc(/C=C/c3ccc(O)cc3)c(Br)c2)cc1,inactive,inactive,inactive
OC[C@H]1NC[C@@H](O)[C@@H]1O,inactive,inactive,inactive
CCC1(O)CC2CN(CCc3c([nH]c4ccccc34)[C@@](C(=O)OC)(c3cc4c(cc3OC)N(C=O)C3[C@]45CCN4CC=C[C@@](CC)([C@@H](OC(C)=O)[C@]3(O)C(=O)OC)[C@H]45)C2)C1 (some centres not stated),inactive,inactive,inactive
CC1CCN(CC[C@H]2CCCN2S(=O)(=O)c2cccc(O)c2)CC1,inactive,inactive,inactive
COC1(C2=NCCN2)COc2ccccc2O1 (configuration not stated),inactive,inactive,inactive
COc1cccc(OC)c1OCCNCC1CSc2ccccc2O1 (configuration not stated),inactive,inactive,inactive
CC(N)=O,inactive,inactive,inactive
C=C1C(=O)O[C@@H]2[C@H]3O[C@]3(C)CCC=C(C)CC[C@@H]12,inactive,inactive,inactive
O=C(c1ccc2c(c1)OCCO2)N1CCCCC1,inactive,,inactive
O=C(O)[C@H]1NCCC[C@H]1C(=O)O,inactive,inactive,inactive
C[C@H](NC(=O)/C(C#N)=C/c1ccc(O)c(O)c1)c1ccccc1,inactive,inactive,inactive
N[C@@H](Cc1ccc(F)cc1)C(=O)O,inactive,inactive,inactive
O=C(O)c1cc(=O)cc(C(=O)O)[nH]1,inactive,,inactive

Structure (SMILES),Potency [1],Potency [2],Potency [3]
CSC(N)=NCCC[C@H](N)C(=O)O,inactive,,inactive
COCc1nc2c([nH]1)c(=O)n(C)c(=O)n2CC(C)C,inactive,inactive,inactive
CCN(CC)CCOC(=O)c1cc(Cl)c(N)cc1OC,inactive,inactive,inactive
COc1ccc2c(c1)c(CC(=O)O)c(C)n2C(=O)c1ccccc1,inactive,inactive,inactive
NCCCNCCCCNCCCN,inactive,inactive,inactive
NC1CONC1=O (configuration not stated),inactive,inactive,inactive
Cc1ccc([N+](=O)[O-])cc1S(=O)(=O)N(C)C,inactive,,inactive
Cn1c(=O)c2[nH]c(-c3ccc(S(=O)(=O)O)cc3)nc2n(C)c1=O,inactive,,11.2 µM (active)
CC1C(=O)N(C)C(=O)c2nc[nH]c21 (configuration not stated),inactive,inactive,inactive
CCCCCCCCCC[Si](C)(C)CCC(=O)NC(Cc1ccc(C)cc1)c1ccccc1 (configuration not stated),inactive,inactive,inactive
NC(C(=O)N[C@@H]1C(=O)N2C(C(=O)O)=C(Cl)CS[C@H]12)c1ccccc1 (some centres not stated),inactive,,inactive
CCCCCCC(=O)OC1CC(C)(C)NC(C)(C)C1,inactive,,inactive
Nc1ncnc2c1ncn2C1CCCO1 (configuration not stated),inactive,,inactive
COc1ccccc1N1CCN(CCCNc2c(C)c(=O)n(C)c(=O)n2C)CC1,inactive,inactive,inactive
O=c1ccn([C@@H]2O[C@H](COP(=O)(O)OP(=O)(O)O)[C@@H](O)[C@H]2O)c(=O)[nH]1,inactive,,inactive
CC(N)(C(=O)O)c1ccc(C(=O)O)cc1 (configuration not stated),inactive,inactive,inactive
Fc1ccc(CN(C2=NCCN2)c2c(Cl)cccc2Cl)cc1,inactive,,inactive
Clc1nccc2c1ccc1ccccc12,inactive,inactive,inactive
CC(C)Cn1c(=O)n(C)c(=O)c2[nH]cnc21,inactive,,inactive
O=c1cc(-c2ccccc2F)[nH]c2cc3c(cc12)OCO3,inactive,inactive,inactive
NCCCCN,inactive,,inactive
NC1(C(=O)O)CC1,inactive,,inactive
N#CC(=C(\N)Sc1ccccc1N)/C(C#N)=C(/N)Sc1ccccc1N,inactive,,inactive

Structure (SMILES),Potency [1],Potency [2],Potency [3]
c1ccc(C2CN3CCSC3=N2)cc1 (configuration not stated),inactive,inactive,inactive
C=C(C)C1CC=C(C(=O)O)CC1 (configuration not stated),inactive,,inactive
CC(N)=NCCCC[C@@H](N)C(=O)O,inactive,inactive,inactive
Nc1nc2c(nc(Br)n2C2OC3COP(=O)(O)O[C@@H]3C2O)c(=O)[nH]1 (some centres not stated),inactive,inactive,inactive
NC(=O)CNCCC(c1ccccc1)c1ccccc1,inactive,,inactive
NC1CCN(O)C1=O (configuration not stated),inactive,,inactive
Cn1c(=O)c2c(nc(/C=C/c3cccc(Cl)c3)n2C)n(C)c1=O,inactive,,inactive
CCCCCCCCCCCCCCC[C@H](O)[C@H](N)CO,inactive,,inactive
COc1ccc(CCn2nnnc2C2(c3ccc(C)cc3)CC2)cc1,inactive,,inactive
Nc1ccc(-c2nc3ccc(-c4nc5ccc(N)cc5[nH]4)cc3[nH]2)cc1,inactive,inactive,inactive
O=[N+]([O-])c1cccc2cn[nH]c12,inactive,,inactive
CNc1cc(NS(=O)(=O)c2ccc(N)cc2)nc(NC)n1,,inactive,inactive
C=CC1(C)CC(=O)C2(O)C(C)(O1)C(OC(C)=O)C(O)C1C(C)(C)CCC(O)C12C (configuration not stated),,inactive,inactive
NS(=O)(=O)c1cccc2c1c([N+](=O)[O-])cc1nc(O)c(O)nc12,,inactive,inactive
CNCCc1cnc(CCC(c2ccccc2)c2ccccc2)[nH]1,,inactive,inactive
N=C(N)SCCN,inactive,,inactive
CC(=O)N[C@@H](Cc1c[nH]c2ccccc12)C(=O)OCc1cc(C(F)(F)F)cc(C(F)(F)F)c1,,inactive,inactive
CSc1nc(N)c2ncn([C@@H]3O[C@H](COP(=O)(O)OP(=O)(O)O)C(O)[C@H]3O)c2n1 (some centres not stated),,inactive,inactive
COc1cc(/C=C(\C#N)C(=O)c2ccc(O)c(O)c2)cc(I)c1O,inactive,,inactive
C[C@](Cc1ccc(O)c(O)c1)(NN)C(=O)O,,inactive,inactive
CCCn1c(=O)c2[nH]c(-c3ccc(S(=O)(=O)O)cc3)nc2n(CCC)c1=O,inactive,,11.2 µM (active)
O=c1[nH]c(=S)[nH]c(-c2ccccc2)c1Cc1c(O)ccc2ccccc12,,inactive,inactive
